# Hits are enriched below; roughly 6.5% of the tested compounds scored in any of these assays.
# VACV mCherry inh – vaccinia inhibition (mCherry reporter); Vaccinia virus mCherry reporter infection, fluorescence; Potency, µM (highest dose often 36.5 µM), without a hit: at the highest dose activity change, negative = inhibition, hits mostly inhibitors; 310,000 tested, 0.63% active; AID 720579; calls by dose curve; tested in A549 cells; also: potency is read from the fitted curve at half-maximal effect; nearly all actives have a fitted effect of over 35% in size
# HCMV antiviral – human cytomegalovirus inhibition; HFF cells, HCMV-luciferase reporter, 72 h; stronger effect = lower value; activity change, negative = inhibition, % at 57.5 µM; 410,000 tested, 4.5% active; in the data active = activity change below about -60%; inconclusive = no clear call, values can overlap the other calls; inactive = above about -39%
#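 Two-dose cell screen: HFF monolayers treated with compounds and infected with luciferase-expressing HCMV at 1 PFU/cell, 72 h at 37C, then lysed for luciferase measurement.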
# VACV Venus inh – vaccinia inhibition (Venus reporter); Vaccinia virus Venus reporter expression, fluorescence; 330,000 tested, 0.46% active; Potency, µM (titrated, usually from 36.5 µM), without a hit: at the highest dose activity change, negative = inhibition, actives largely listed as inhibitors; calls by dose curve; tested in A549 cells; also: potency is read from the fitted curve at half-maximal effect; nearly all actives have a fitted effect of over 30% in size
# Lassa entry inh – blocks Lassa virus binding to or entry into cells; Lassa virus pseudotype entry inhibition, cell reporter; Potency, µM (doses to about 37.9 µM), inactives show at the highest dose activity change, negative = inhibition, hits mostly inhibitors; 300,000 tested, 1.2% active; AID 540256; calls by dose curve; tested in HEK293 cells; also: potency is read from the fitted curve at half-maximal effect; nearly all actives have a fitted effect of over 50% in size
# FMDV inh – blocks foot and mouth disease virus. Potency, µM (series often up to 57.9 µM), without a hit: top-dose activity change, negative = inhibition, usual class: inhibitors. FMDV antiviral cell-based qHTS. 410,000 tested, 1.2% active; calls by dose curve; tested in HEK293T cells; also: read-out not given here; potency is read from the fitted curve at half-maximal effect; nearly all actives have a fitted effect of over 45% in size
# MARV entry inh – inhibitors of Marburg virus binding or cell entry. Marburg virus pseudotyped entry inhibition, cell reporter. Potency, µM (top dose mostly 37.8 µM), for inactives: at the top dose activity change, negative = inhibition, hits mostly inhibitors. 300,000 tested, 1.8% active. AID 540276; calls by dose curve; tested in HEK293 cells; also: potency is read from the fitted curve at half-maximal effect
# * hit, by the source's call; i = inactive; ? = inconclusive; . = no result shown; ! = repeats disagree; [ ] = another dose, or the depositor's remark. % is scaled to controls: 0 for no effect and ±100 for the full control effect.
SMILES,VACV mCherry inh,HCMV antiviral,VACV Venus inh,Lassa entry inh,FMDV inh,MARV entry inh
CCCN1CCc2c(sc(NC(=O)CCS(=O)(=O)c3ccccc3)c2C(=O)OC)C1,?,-9.1,-28.3%,-22.5%,-11.2%,?
COc1ccc(CCNC(=O)C(=O)NCC2CCCN2S(=O)(=O)c2ccccc2)cc1OC (configuration not stated),-28.6%,-3.6,-24.4%,?,22.4µM*,?
COc1cc(/C=C/C(=O)O)cc(Br)c1O,i,-32.2,-7.2%,-11.8%,5.2%,2.3%[46.1 µM]
CCOC(=O)c1c(C)oc2c1cc(NS(=O)(=O)c1ccc(C(=O)O)cc1)c1ccccc12,-15.2%,39.5,7.5%,-29.5%,6.3%,-4.2%[46.1 µM]
COc1cccc(NC(=O)C2CCN(S(C)(=O)=O)CC2)c1,i,39.8,-6.9%,0.0%,.,3.0%
COc1ccc2c3c([nH]c2c1)[C@H](CO)N(C(=O)C1CCC1)CC31CCN(C(=O)c2ccncc2)CC1,.,10.7,.,.,.,.
Cc1cc(=O)oc2cc(OCc3c(F)cccc3Cl)ccc12,.,15.6,.,.,.,.
COc1cccc(/C=C2\SC(=S)N(CCCC(=O)N3CCCC3)C2=O)c1,?,-112.2*,?,-24.0%[46.1 µM],-6.3%,?
C=C1C(=O)O[C@H]2C[C@H]1[C@@H](OC(C)=O)C/C(C)=C/CC/C(C)=C\CC[C@]2(C)O,10µM*,-102.6*,10µM*,.,7.08µM*,.
COC(=O)c1cccc(C(=O)N2CCc3c(cnc(C)c3CNC(=O)c3ccsc3)C2)c1,-7.4%,.,12.6%,.,-11.9%,.
Cc1ccc(N=c2oc3cc(O)ccc3cc2C(N)=O)cc1,?,-79.9*,?,?,-2.0%,?
CCCOc1nc2ccccc2cc1/C=C/C(=O)O,-13.1%,?,-6.9%,6.4%[46.1 µM],-10.6%,4.7%[46.1 µM]
Cc1ccc(CN2C(=O)CN=C(c3ccccc3)c3ccccc32)cc1,i,-73.7*,-9.3%,-23.0%,?,?
CCC(C)CN1C(=O)NC(CCc2ccccc2)C(C(C)=O)=C1C (configuration not stated),.,.,.,.,.,-18.2%[14.2 µM]
COc1ccc(-c2cc(C(=O)Nc3sc4c(c3C#N)CCCC4)c3ccccc3n2)cc1,-3.2%,-32.0,10.3%,0.2%,1.2%,?
O=C(Nc1ccccc1C(=O)OCc1cc(=O)n2c3c(sc2n1)CCCC3)c1ccc(Cl)cc1,-4.0%,?,-16.4%,?,-12.3%,.
CC(C)[C@H]1COCCS(=O)(=O)N1Cc1cccc([N+](=O)[O-])c1,?,.,28.2µM*,.,.,.
COc1cccc(Cn2c(=O)c(-c3cccc(Cl)c3)nc3cncnc32)c1,.,.,.,.,-20.3%,.
O=C(COc1cccc2ccccc12)N/N=C/C=C/c1ccccc1,.,-62.0*,.,-1.9%,-15.4%,-6.3%
Cc1cc(S(=O)(=O)Nc2cccc([N+](=O)[O-])c2)c(C)s1,.,-39.7,.,.,0.0%,.
Cc1nn(C)c(Cl)c1CN1CCOc2ccc(CN3CCC(Oc4cccnc4)CC3)cc2C1,-20.0%,.,-19.4%,.,?,.
CCOc1ccc(NS(=O)(=O)c2ccc3c(c2)NC(=O)CCS3)cc1,-5.0%,?,-11.2%,?,0.0%,.
O=C(NCc1ccccc1Cl)C1CCCN(C(=O)c2cnn(-c3ccccc3)c2-n2cccc2)C1 (configuration not stated),-11.1%,-20.2,-8.2%,-21.4%[46.1 µM],-16.2%,-13.7%[46.1 µM]
CCCCCc1nc2c(c(=O)c3ccccc3n2C)c(=O)n1C1CCCCCC1,-5.6%,?,-12.5%,15.8µM*,31.6µM*,?
CC(C)[C@H]1COCCS(=O)(=O)N1Cc1ccc(Cl)cc1,25.1µM*,-25.5,?,.,0.0%,.
SMILES,VACV mCherry inh,HCMV antiviral,VACV Venus inh,Lassa entry inh,FMDV inh,MARV entry inh
Cc1ccc2c(c1)-c1ncc(C(=O)c3ccccc3O)cc1CO2,-9.1%,-25.7,-4.0%,5.7%[46.1 µM],41.5%,4.1%[46.1 µM]
CCc1cccc2c(C(=O)CCl)c[nH]c12,-20.4%,8.7,-17.5%,-22.3%[46.1 µM],28.2µM*,?
C=CCCC1(CCC)C(=O)C(=C(O)c2ccccc2)C(=O)C(CCC)=C1OC (configuration not stated),.,.,.,.,.,-1.7%[14.2 µM]
O=C1CC(c2ccccc2)Cc2[nH]c(=O)c(C(=O)Nc3ccc(OC(F)(F)F)cc3)cc21 (configuration not stated),-6.3%,10.1,5.2%,4.4%[46.1 µM],-12.1%,3.1%[46.1 µM]
CCOC(=O)C1=C(C)NC2=C(C(=O)C(C(=O)OCC)C(c3ccco3)C2)C1c1ccccc1C (configuration not stated),-21.9%,.,-24.2%,.,.,.
COc1ccc([C@H]2NC(=O)C[C@@H]2C(=O)N2CCOCC2)cc1,.,-11.3,.,.,.,.
CCc1ccc(NC(=O)c2ccc(F)c(S(=O)(=O)N(CC)c3ccccc3)c2)cc1,i,-10.4,-7.0%,?,?,?
CCOC(=O)c1cnn(-c2ccc(Cl)cc2)c1C1CCN(C(=O)OC(C)(C)C)CC1,?,-23.7,-29.1%,3.26µM*,?,?
CC1CN(C(=O)/C=C/c2ccc([N+](=O)[O-])s2)CC(C)O1 (configuration not stated),?,-67.6*,?,?,12.6%,11.2µM*
COc1ccc(-c2c(C)nn3c(N)c(-c4ccccc4)cnc23)cc1OC,.,2.7,.,.,13.5%,.
Cc1nc2cc(NC(=O)C3CC34CCN(Cc3ccc(O)c(Cl)c3)CC4)ccc2s1 (configuration not stated),i,.,-11.7%,.,6.1%,.
COc1ccccc1N(CC(=O)NCc1ccco1)S(C)(=O)=O,-1.1%,1.4,4.7%,1.5%,-7.5%,?
COc1ccc(-c2ccc(C(=O)N(C)Cc3csc(C)n3)c(N3CCC(N4CCc5ccccc5C4)CC3)n2)cc1,-8.9%,.,9.8%,.,51.7%,.
O=C(c1cnn2c(C(F)(F)F)cc(-c3ccc(F)cc3)nc12)N1CCc2ccccc2C1,i,-71.7*,-6.8%,?,-8.1%,?
CCC1CCCCN1CCCNC(=O)c1csc2c1CCCCC2 (configuration not stated),.,-31.4,.,.,-15.8%,.
Cc1nc(NC(=O)/C=C/c2ccccc2)sc1C(=O)N(C)C,i,42.8,-23.9%,19.4%,36.0%,?
CCc1ccc(C2NC(=S)NC3=C2C(=O)CC(C)(C)C3)cc1 (configuration not stated),-20.3%,-21.3,-24.6%,0.8%,-20.6%,?
N#Cc1c(N)n(-c2cccc(Cl)c2)c2nc3ccccc3nc12,-11.9%,-2.4,-3.4%,-3.4%[46.1 µM],-26.0%,8.9%[46.1 µM]
Nc1ccc(C(=O)OCC(=O)N2c3ccccc3Sc3ccccc32)cc1[N+](=O)[O-],-9.2%,?,-20.4%,15.8µM*,-8.3%,20.6µM*
CCc1nc2ccc(C(=O)NCc3ccc(OC)c(OC)c3)cc2nc1CC,-13.8%,28.2,-4.8%,-16.3%[46.1 µM],-8.3%,.
CCOC(=O)N1CCN(C(=O)CCC(=O)c2ccc(OCC)cc2)CC1,-9.9%,-28.3,2.4%,11.2µM*,6.8%,13.5%[46.1 µM]
COc1ccc(Oc2nc(-c3ccccn3)nc3ccccc23)cc1,4.47µM*,-69.8*,?,?,2.5%,?
Cc1ccc(N/C(N)=N/c2nc(C)cc(N3CCCCC3)n2)c(C)c1,?,?,?,?,15.8µM*,?

# Source: PubChem (National Center for Advancing Translational Sciences (NCATS))
